Reference: PubChem BioAssay (NCI)
Compounds without any hit were thinned out: in the full panel of roughly 83,000, 20% have a hit.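 Treatment: one concentration, 48 hours, 96-well format. Scoring: percent growth, with anything below 10 considered active.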 Active and inactive are the calls of the source.

How the values were obtained:
Test in all cases: NCI-60 one-dose screen, 48 h (100 = growth as untreated, 0 = no growth, -100 = all killed)
Conditions in all cases: 10 µM unless noted
SR leukemia = tested on: SR leukemia
RPMI-8226 leukemia = tested on: RPMI-8226 leukemia
OVCAR-8 ovarian = tested on: OVCAR-8 ovarian
OVCAR-5 ovarian = tested on: OVCAR-5 ovarian
OVCAR-4 ovarian = tested on: OVCAR-4 ovarian
SK-OV-3 ovarian = tested on: SK-OV-3 ovarian
IGROV1 ovarian = tested on: IGROV1 ovarian
OVCAR-3 ovarian = tested on: OVCAR-3 ovarian
HS 578T breast = tested on: HS 578T breast
NCI/ADR-RES ovarian = tested on: NCI/ADR-RES ovarian

Measured: growth

COC(=O)[C@]12CC[C@@H](C)[C@H](C)[C@@H]1C1=CC[C@@H]3[C@@](C)(CC#N)C4=C(C[C@@]3(C)[C@]1(C)CC2)OC[C@]4(C)C=O
inactive: OVCAR-4 ovarian 10% | IGROV1 ovarian 22.9%
active: SR leukemia 2.49% | RPMI-8226 leukemia 2.46% | OVCAR-8 ovarian 5.29% | OVCAR-5 ovarian -48.3% | SK-OV-3 ovarian 0.91% | OVCAR-3 ovarian -59.6% | HS 578T breast -0.493% | NCI/ADR-RES ovarian -11.3%

CN(C)c1ccc(N=C2C=CC(=O)C=C2)cc1
inactive: SR leukemia 25.9% | RPMI-8226 leukemia 61.1% | OVCAR-8 ovarian 81.7% | OVCAR-5 ovarian 120% | OVCAR-4 ovarian 70.4% | SK-OV-3 ovarian 99.7% | IGROV1 ovarian 96.5% | HS 578T breast 72.5% | NCI/ADR-RES ovarian 90.8%
active: OVCAR-3 ovarian -14.8%

COc1ccc(C2=NN(c3nc(-c4ccc(OC)cc4)c(C#N)c(=O)n3C)C(=O)CC2)cc1
inactive: SR leukemia 87.2% | RPMI-8226 leukemia 95% | OVCAR-8 ovarian 101% | OVCAR-5 ovarian 72.3% | OVCAR-4 ovarian 105% | SK-OV-3 ovarian 96% | IGROV1 ovarian 96.3% | OVCAR-3 ovarian 104% | HS 578T breast 94.9% | NCI/ADR-RES ovarian 101%

N#CC1=C(N)Oc2ccc3ccccc3c2C1c1ccccc1Cl (stereo not given)
active: NCI/ADR-RES ovarian 9.51%
inactive: SR leukemia 26.1% | RPMI-8226 leukemia 32.9% | OVCAR-8 ovarian 61.8% | OVCAR-5 ovarian 77.2% | OVCAR-4 ovarian 78.9% | SK-OV-3 ovarian 55.9% | IGROV1 ovarian 34.1% | OVCAR-3 ovarian 31.2% | HS 578T breast 40.4%

COc1ccc(-c2nc(Nc3ccc(-c4nc5ccccc5[nH]4)cc3)nc(N3CCOCC3)n2)cc1
active: SR leukemia 6.01% | RPMI-8226 leukemia -13.8% | OVCAR-3 ovarian 5.15% | HS 578T breast -11.9%
inactive: OVCAR-8 ovarian 39.2% | OVCAR-5 ovarian 66.3% | OVCAR-4 ovarian 59.8% | SK-OV-3 ovarian 19.6% | IGROV1 ovarian 33.7% | NCI/ADR-RES ovarian 34.2%

COc1ccc(-c2cc(-c3cccs3)n(N=O)c(=O)c2C#N)cc1
inactive: SR leukemia 114% | RPMI-8226 leukemia 88.4% | OVCAR-8 ovarian 97.4% | OVCAR-5 ovarian 94.4% | OVCAR-4 ovarian 100% | SK-OV-3 ovarian 105% | IGROV1 ovarian 100% | OVCAR-3 ovarian 123% | HS 578T breast 101% | NCI/ADR-RES ovarian 102%

CC[C@]12C=CCN3CC[C@@]4(c5cc([C@H]6CCC(=O)N6)c(OC)cc5N(C)[C@H]4[C@@](O)(C(=O)OC)[C@@H]1OC(C)=O)[C@@H]32
inactive: SR leukemia 92% [2.5 µM] | RPMI-8226 leukemia 114% [2.5 µM] | OVCAR-8 ovarian 103% [2.5 µM] | OVCAR-5 ovarian 88.4% [2.5 µM] | OVCAR-4 ovarian 104% [2.5 µM] | SK-OV-3 ovarian 91.1% [2.5 µM] | IGROV1 ovarian 103% [2.5 µM] | OVCAR-3 ovarian 112% [2.5 µM] | HS 578T breast 113% [2.5 µM] | NCI/ADR-RES ovarian 107% [2.5 µM]

Cc1cc2nc3c4cc(O)ccc4n(CCN(C)C)c3nc2cc1C
inactive: HS 578T breast 14.1%
active: SR leukemia 8.05% | RPMI-8226 leukemia -11.2% | OVCAR-8 ovarian -18.6% | OVCAR-5 ovarian -11.6% | OVCAR-4 ovarian 4.91% | SK-OV-3 ovarian -2.47% | IGROV1 ovarian -26.4% | OVCAR-3 ovarian 3.66% | NCI/ADR-RES ovarian -40.2%

Nc1nc(N)c2nc3c(nc2n1)CCCCCCCCCC3
inactive: SR leukemia 32.2% | RPMI-8226 leukemia 85.6% | OVCAR-8 ovarian 39.9% | OVCAR-5 ovarian 69.4% | OVCAR-4 ovarian 61.9% | SK-OV-3 ovarian 78.9% | IGROV1 ovarian 37.1% | OVCAR-3 ovarian 81.9% | HS 578T breast 72.6% | NCI/ADR-RES ovarian 52.9%

COc1cc(NC(C)CN(CC(C)C)C(C)C)c2ncccc2c1 (stereo not given)
inactive: SR leukemia 90.2% | RPMI-8226 leukemia 102% | OVCAR-8 ovarian 90.1% | OVCAR-5 ovarian 109% | OVCAR-4 ovarian 40.2% | SK-OV-3 ovarian 101% | IGROV1 ovarian 110% | OVCAR-3 ovarian 92.9% | HS 578T breast 115% | NCI/ADR-RES ovarian 93.3%

O=C(/C(=C(\C(=O)c1ccccc1)c1ccccc1)c1ccccc1)c1ccccc1
inactive: SR leukemia 31.6% | RPMI-8226 leukemia 18.7% | OVCAR-8 ovarian 41.6% | OVCAR-5 ovarian 100% | OVCAR-4 ovarian 55.8% | SK-OV-3 ovarian 82.5% | IGROV1 ovarian 69% | OVCAR-3 ovarian 40.8% | HS 578T breast 76.6% | NCI/ADR-RES ovarian 45.4%

O=C1c2cccc3cccc(c23)C(=O)N1CC#Cc1ccc2c3c(cccc13)C(=O)N(CCO)C2=O
inactive: SR leukemia 71.4% | RPMI-8226 leukemia 74.5% | OVCAR-8 ovarian 86.5% | OVCAR-5 ovarian 105% | OVCAR-4 ovarian 92.7% | SK-OV-3 ovarian 92.4% | IGROV1 ovarian 48.5% | OVCAR-3 ovarian 87% | HS 578T breast 83.3% | NCI/ADR-RES ovarian 91.7%

Cn1cc(-c2csc(-c3cn(CCN)c4ccccc34)n2)c2cccnc21
active: SR leukemia -16.9%
inactive: RPMI-8226 leukemia 51.1% | OVCAR-8 ovarian 40.8% | OVCAR-5 ovarian 74.9% | OVCAR-4 ovarian 51.8% | SK-OV-3 ovarian 63.8% | IGROV1 ovarian 39.9% | OVCAR-3 ovarian 45.5% | HS 578T breast 67.6% | NCI/ADR-RES ovarian 44.1%

Nc1c2c(nc3ccc(Cl)cc13)CC(c1ccc(O)cc1)CC2=O (stereo not given)
inactive: SR leukemia 31.8% | RPMI-8226 leukemia 34.9% | OVCAR-8 ovarian 75.5% | OVCAR-5 ovarian 91.9% | OVCAR-4 ovarian 81.3% | SK-OV-3 ovarian 68.7% | IGROV1 ovarian 49.3% | OVCAR-3 ovarian 25.3% | HS 578T breast 46.1% | NCI/ADR-RES ovarian 25.1%

COc1ccc(C2CC(=O)c3c(nc4ccc(Cl)cc4c3N)C2)cc1 (stereo not given)
inactive: SR leukemia 88.7% | RPMI-8226 leukemia 103% | OVCAR-8 ovarian 107% | OVCAR-5 ovarian 95.4% | OVCAR-4 ovarian 102% | SK-OV-3 ovarian 117% | IGROV1 ovarian 99.7% | OVCAR-3 ovarian 112% | HS 578T breast 115% | NCI/ADR-RES ovarian 105%

O=C1C(=O)c2ccccc2C(O)=C1CCCc1ccc(C2CCCCC2)cc1
inactive: SR leukemia 35.6% | RPMI-8226 leukemia 21.1% | OVCAR-8 ovarian 51.4% | OVCAR-5 ovarian 61.7% | OVCAR-4 ovarian 58.2% | SK-OV-3 ovarian 56.6% | IGROV1 ovarian 51.3% | OVCAR-3 ovarian 18% | HS 578T breast 53.4% | NCI/ADR-RES ovarian 42.8%

Clc1cc(Cl)cc(Nc2ccc3c(OCCCN4CCOCC4)cccc3n2)c1
inactive: RPMI-8226 leukemia 11.1% | OVCAR-8 ovarian 81.8% | OVCAR-5 ovarian 49.3% | OVCAR-4 ovarian 65.3% | SK-OV-3 ovarian 75.8% | IGROV1 ovarian 72.9% | OVCAR-3 ovarian 64.8% | HS 578T breast 35.9% | NCI/ADR-RES ovarian 60.9%
active: SR leukemia 6.22%

CC1(C)c2ccccc2C(=O)C1(Br)Cc1ccccc1 (stereo not given)
inactive: SR leukemia 53.5% | RPMI-8226 leukemia 46.8% | OVCAR-8 ovarian 93% | OVCAR-5 ovarian 73.7% | OVCAR-4 ovarian 63.6% | SK-OV-3 ovarian 110% | IGROV1 ovarian 92.5% | OVCAR-3 ovarian 65.4% | HS 578T breast 84.1% | NCI/ADR-RES ovarian 72.8%

COc1cc(/C=N/Nc2ncnc3c2c(C)nn3-c2ccc(F)cc2)ccc1O
inactive: SR leukemia 77% | RPMI-8226 leukemia 92.5% | OVCAR-8 ovarian 96.4% | OVCAR-5 ovarian 131% | OVCAR-4 ovarian 90.3% | SK-OV-3 ovarian 99.2% | IGROV1 ovarian 79.5% | OVCAR-3 ovarian 75.8% | HS 578T breast 99.1% | NCI/ADR-RES ovarian 95.7%

CCN1CCN(C(=O)[C@]23CC[C@@H](C)[C@H](C)[C@H]2C2=CC[C@@H]4[C@@]5(C)C/C(=C/c6cccc(OC)c6OC)C(=O)C(C)(C)[C@@H]5CC[C@@]4(C)[C@]2(C)CC3)CC1
inactive: RPMI-8226 leukemia 15.4% | OVCAR-8 ovarian 50.3% | OVCAR-5 ovarian 67.8% | OVCAR-4 ovarian 24.5% | SK-OV-3 ovarian 68.6% | IGROV1 ovarian 60.7% | OVCAR-3 ovarian 31.2% | HS 578T breast 67.6% | NCI/ADR-RES ovarian 35.3%
active: SR leukemia 5.2%

CN1CCN(CC#CCn2c3c(c4ccccc42)C[C@]2(C)[C@H]4CC[C@@H]5[C@H]6[C@H]7OC(=O)[C@@]6(CCC7(C)C)CC[C@@]5(C)[C@]4(C)CC[C@H]2C3(C)C)CC1
inactive: RPMI-8226 leukemia 59.2% | OVCAR-8 ovarian 60.3% | OVCAR-5 ovarian 112% | OVCAR-4 ovarian 74.1% | SK-OV-3 ovarian 106% | IGROV1 ovarian 90.9% | OVCAR-3 ovarian 80.2% | HS 578T breast 101% | NCI/ADR-RES ovarian 77%
active: SR leukemia 0.535%

CCCCn1c(-c2ccc(O)cc2)cn2c3c(=O)[nH]c(=O)n(C)c3nc12
inactive: SR leukemia 31.1% | RPMI-8226 leukemia 84.7% | OVCAR-8 ovarian 91.7% | OVCAR-5 ovarian 111% | OVCAR-4 ovarian 82.2% | SK-OV-3 ovarian 77.9% | IGROV1 ovarian 72.9% | OVCAR-3 ovarian 89.8% | HS 578T breast 82.6% | NCI/ADR-RES ovarian 90.1%

C=C(C)[C@@H]1CC[C@]2(C)[C@H](CC=C3[C@@H]4CC(C)(C)CC[C@]4(C=O)CC[C@]32C)[C@@]1(C)CCCN
inactive: RPMI-8226 leukemia 14.2% | OVCAR-8 ovarian 77.8% | OVCAR-5 ovarian 91.8% | OVCAR-4 ovarian 85.7% | SK-OV-3 ovarian 94.2% | IGROV1 ovarian 88.4% | OVCAR-3 ovarian 80.1% | HS 578T breast 96% | NCI/ADR-RES ovarian 87.2%
active: SR leukemia -31.5%

Cn1cnc2c1c(=O)n(CCC(=O)Nc1ccc(F)cc1)c(=O)n2C
inactive: SR leukemia 102% | RPMI-8226 leukemia 101% | OVCAR-8 ovarian 102% | OVCAR-5 ovarian 101% | OVCAR-4 ovarian 109% | SK-OV-3 ovarian 91.2% | IGROV1 ovarian 107% | OVCAR-3 ovarian 115% | HS 578T breast 106% | NCI/ADR-RES ovarian 109%

Cn1nc(-c2ccccc2)c2c(-c3ccccc3)onc2c1=O
inactive: SR leukemia 26.4% | RPMI-8226 leukemia 24.9% | OVCAR-8 ovarian 51.9% | OVCAR-5 ovarian 66.5% | OVCAR-4 ovarian 72.1% | SK-OV-3 ovarian 13.3% | IGROV1 ovarian 51.3% | OVCAR-3 ovarian 12.2% | HS 578T breast 15.8% | NCI/ADR-RES ovarian 45.8%

C=C(C)[C@@H]1CC[C@]2(CN)CC[C@]3(C)[C@H](CC[C@@H]4[C@@](C)(CCCN)[C@H](C(=C)C)CC[C@]43C)[C@@H]12
active: SR leukemia -3.93%
inactive: RPMI-8226 leukemia 58.5% | OVCAR-8 ovarian 94.1% | OVCAR-5 ovarian 103% | OVCAR-4 ovarian 102% | SK-OV-3 ovarian 107% | IGROV1 ovarian 86.9% | OVCAR-3 ovarian 89.4% | HS 578T breast 89.4% | NCI/ADR-RES ovarian 94.5%
